TRHR PAM: allosterically enhances the human TRH receptor; P34981; TRHR cells, fluo-8 calcium fluorescence, EC20 TRH enhancement; enhancement, % at 2 µM; hit rate 0.66% among 360,000; in the data active = enhancement above about 30%; also: 0% is about no effect
Target sequence (P34981 whole entry, looked up): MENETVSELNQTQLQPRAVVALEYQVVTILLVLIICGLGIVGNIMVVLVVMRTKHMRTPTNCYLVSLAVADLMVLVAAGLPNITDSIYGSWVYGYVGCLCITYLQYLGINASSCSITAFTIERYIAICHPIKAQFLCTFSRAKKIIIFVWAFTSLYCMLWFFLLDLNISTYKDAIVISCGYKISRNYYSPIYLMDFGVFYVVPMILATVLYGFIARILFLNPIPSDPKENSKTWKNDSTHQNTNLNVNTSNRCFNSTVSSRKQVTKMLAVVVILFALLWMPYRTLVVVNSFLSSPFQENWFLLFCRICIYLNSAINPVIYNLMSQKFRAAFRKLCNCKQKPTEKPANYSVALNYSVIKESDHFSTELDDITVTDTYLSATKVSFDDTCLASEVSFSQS
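TRHR-expressing cells loaded with fluo-8 calcium dye were read kinetically (ex 480/em 530) during compound addition, then stimulated with an EC20 of TRH (10 nM final). Enhancement of the Gq-mediated intracellular calcium response was scored.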
TRHR agonist: agonists of human TRH receptor | P34981 | TRHR cells, calcium flux fluo-8, FDSS agonist mode | activation, % at 2 µM | hit rate 0.18% among 360,000 | AID 493084; in the data active = activation above about 30%; also: 0% is about no effect
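TRHR-expressing cells, plated overnight in medium with 10% serum, were loaded with fluo-8 calcium dye at room temperature. After a 10 s baseline, library compound was pin-added and calcium release was recorded kinetically (ex 480/em 530) as agonist response.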
TRPML1 agonist: human mucolipin-1 channel agonism; AID 624414; Q9GZU1; hit rate 0.12% among 410,000; activation, % (no concentration beside the values); TRPML1-expressing cells, Ca2+ dye fluorescence, FDSS; in the data active = activation above about 50%; inconclusive = mostly about 30% to 49%; also: 0% is about no effect
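Tetracycline-induced TRPML1-DL cells are seeded and incubated overnight before loading with a no-wash Ca2+ dye and quencher. Agonist activity is taken from the 110 s fluorescence read following compound pin-transfer on an FDSS, before EC80 54-4 challenge.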
TRPV1 PAM: enhances activation of the human vanilloid receptor TRPV1; hit rate 0.02% among 320,000; potentiation, % at 8.33 µM; AID 540277; Q8NER1; TRPV1-expressing cells, Fluo-8 calcium influx, capsaicin EC20 potentiation; in the data active = potentiation above about 80%; inconclusive = between about 30% and that limit; also: 0% is about no effect
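Cells expressing TRPV1 were dye-loaded with Fluo-8 and read kinetically: 10 s baseline, 3 min after compound (agonist portion), then 2 min after EC20 capsaicin (allosteric enhancer portion). Calcium-bound dye fluorescence at 480/520 nm.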
TRPV1 agonist: human TRPV1 agonism | TRPV1-expressing cells, Fluo-8 calcium influx, agonist mode | activation, % at 8.33 µM | hit rate 0.19% among 320,000 | AID 540275; in the data active = activation above about 80%; inconclusive = between about 30% and that limit; also: 0% is about no effect
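Fluo-8 calcium influx in TRPV1-expressing cells, kinetic read (ex 480/em 520 nm). Compound added and read 3 min for agonist activity, followed by capsaicin at EC20 final and 2 min further read for enhancement.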
TRPML1 blocker: human mucolipin-1 channel inhibition | Q9GZU1 | AID 624415 | activity change, negative = inhibition, % (no concentration beside the values) | TRPML1-inducible cells, Ca2+ dye fluorescence, FDSS; stronger effect = lower value; inhibition of EC80 agonist-evoked calcium signal | hit rate 0.02% among 390,000; in the data active = activity change below about -50%; inconclusive = between about -30% and that limit;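 also: stimulus is agonist 54-4 at its EC80 concentration; % is scaled to controls: 0 for no effect and ±100 for the full control effect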
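Tet-induced TRPML1-DL cells loaded with Ca8 no-wash calcium dye were read kinetically on FDSS. Compound addition was followed by EC80 agonist 54-4 (4 uM final); inhibition was read over 110 s.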
* = called active by the depositor; ? = inconclusive; . = not tested or not shown. Compounds with a hit are over-represented: about 0.99% of the library has one in this group of screens.

SMILES	TRHR PAM	TRHR agonist	TRPML1 agonist	TRPV1 PAM	TRPV1 agonist	TRPML1 blocker
CCCOC(=O)C(=O)NNc1ccccc1	32*	0	1	29	2	-3
O=C(CN1CCN(CC(=O)Nc2ccccc2Cl)CC1)NCC1(N2CCCCC2)CCCCC1	3	0	1	16	0	-12
CCOC(=O)[C@H]1[C@H]2COc3cc(OC)ccc3[C@@H]2N2C(=O)c3ccc(C)cc3NC(=O)[C@@]12C	5	0	3	5	82*	35
O=C(c1cccc(Cl)c1Cl)N(Cc1ccco1)Cc1cccs1	.	.	-1	.	.	.
CCc1nn(CC(=O)NCCN(CC(C)C)CC(C)C)c(=O)c2cc3sc(C)cc3n12	55*	0	2	.	.	-14
O=Cc1ccc(O)cc1	.	.	-1	.	.	.
Cc1ccc(C(=O)NCCCNC(=O)c2ccco2)cc1	-9	0	2	-12	-3	11
COc1cc2nc(N3CCCN(C)CC3)nc(OC3CCN(C)CC3)c2cc1OC	.	.	-1	.	.	.
Cc1cc(C)c2c(n1)NCCC2	.	.	0	.	.	.
O=C(COC(=O)CCC(=O)c1ccc(F)cc1)Nc1cccc(S(=O)(=O)N2CCOCC2)c1	33*	0	0	-10	11	27
Cc1nn(C2CCS(=O)(=O)C2)c(Cl)c1/C=C/C(=O)OCC(N)=O (stereo not given)	33*	1	0	.	.	1
COc1ccccc1N1CCN(C(=O)C(C)NC(=O)c2ccco2)CC1 (stereo not given)	2	0	-1	-6	6	-3
COc1cc(/C=C2\SC(=Nc3ccc(O)cc3)NC2=O)cc(OC)c1O	3	44*	9	-7	7	38
CCOc1ccc(-n2c(=O)c3sccc3n(CC(=O)NC3CCCCC3)c2=O)cc1	39*	-1	0	3	0	38
CCOC(=O)[C@H]1[C@H]2COc3ccc(OC)cc3[C@@H]2N2C(=O)c3ccc(Cl)cc3NC(=O)[C@@]12C	-5	0	0	?	90*	38
C1=Cc2ccccc2/C1=C\c1cc2c3c(c1)CCCN3CCC2	.	.	3	.	.	.
CC1=C(C(=O)OCC(C)C)C(c2ccccc2Cl)NC(=O)N1C (stereo not given)	-1	-1	2	4	-1	3
O=C(O)c1cc(Cl)ccc1-c1ccc(/C=C/c2cc(C(F)(F)F)[nH]c(=O)n2)o1	-2	73*	21	-18	25	8
CCCCn1c(O)c(/C=C2\C=NN=C2c2ccccc2)sc1=S	3	2	2	-6	8	-2
CN(CCc1nc2ccc(Cl)cc2[nH]1)Cc1nc(CC2CC2)no1	35*	-3	1	-1	4	-6
Cc1cc(C)n(-c2nc(NC(C)C)nc(NC(C)(C)C)n2)n1	.	.	1	.	.	.
O=C(N/N=C\c1cccc(OC(=O)c2ccco2)c1)c1ccc2c(c1)OCO2	33*	6	2	-1	13	3
Cc1cc(C)c(NC(=O)Cn2c(=O)n(Cc3ccco3)c(=O)c3ccc(C(=O)NC4CCCC4)cc32)c(C)c1	55*	-1	1	.	.	34
CC(=O)c1cccc(NC(=O)c2ccc3c(c2)CCCC3)c1	-2	-1	0	-1	87*	-12
CC(=O)N1N=C(c2ccc(Cl)cc2)OC1(C)C	34*	0	0	-3	12	-7
SMILES	TRHR PAM	TRHR agonist	TRPML1 agonist	TRPV1 PAM	TRPV1 agonist	TRPML1 blocker
Cc1nc2scc(C)n2c(=O)c1S(=O)(=O)N1CCN(c2ccccc2)CC1	-1	0	0	-13	12	6
COc1ccc(NC(=O)N2CCN3CCCCC3C2)cc1OC (stereo not given)	0	1	1	.	.	-51*
Cc1ccc(C(=O)Nc2cc(Cl)ccc2-n2cncn2)o1	36*	0	1	-4	0	6
COC(=O)c1ccccc1NC(=O)COc1ccccc1C(=O)Nc1ccccc1	.	.	0	.	.	.
Cc1ccc(C)c2c1NC(C(=O)O)C1CC=CC21 (stereo not given)	.	.	0	.	.	.
Cc1cccc(NC(=O)c2ccc(OC3CSC3)cc2)c1	-4	0	2	3	?	8
CCn1c(SCC(=O)N(C)c2c(N)n(Cc3ccccc3)c(=O)[nH]c2=O)nc2ccccc21	31*	1	1	.	.	5
Cc1ccc(S(=O)(=O)N2C[C@H]3C(=O)C[C@@H](c4ccccc4)N(S(=O)(=O)c4ccc(C)cc4)[C@H]3C[C@H]2c2cccc(C)c2)cc1	.	.	93*	.	.	?
CCC(CC)C(=O)Nc1cccc(-c2ccc3nncn3n2)c1	31*	5	1	-4	-2	10

Screening data from PubChem.
